From PubChem BioAssay AID1347426 (Functional Genomics Laboratory (NCATS/FGL), 2020)
The whole screen tested about 31,000 sequences, of which about 1,400 (4.5%) were called active. Shown is part of a subset that was picked to be rich in actives. Values without a mark were called inactive.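 How the source made its calls: active means median seed-adjusted z-score above 1 or below -1; inactive means the rest.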

test: Novel Modifiers of Survival Motor Neuron (SMN) Protein: Gene Identification via Genome-wide siRNA Screen; conditions: HEK293T SMN2-luciferase reporter, siRNA knockdown, 72 h; actives lie on both sides
Excerpt: Spinal muscular atrophy (SMA) is the most common neuromuscular autosomal recessive disorder and one of the leading genetic causes of infant death. SMA results from mutations inducing loss of function or deletion in the survival of motor neuron-1 gene (SMN1), leading to deficiency of the survival motor neuron (SMN) protein. Although a second nearly identical gene, SMN2, is retained in humans, its expression primarily produces an aberrantly spliced isoform that is largely unstable and quickly degraded. We performed a genome-wide RNAi screen using a cell-based reporter assay to identify genes and pathways that modulate SMN protein stability. The screen identified over 200 genes that led to the greatest increase or decrease in luciferase expression.
Using HEK293T cells stably expressing a luciferase reporter that combines the promoter and splicing based cassettes in tandem with the major portion of the native SMN2 cDNA with luciferase, we performed a genome-wide RNAi screen to identify modulators of SMN protein levels. Luciferase is expressed when full-length SMN protein is generated with luminescence signal proportional to SMN protein levels. Our luciferase-based reporter assay was used to screen Ambion Silencer Select Human Druggable Genome siRNA library (10418 genes, 3 unique siRNAs per gene) using lipid-based reverse transfection.
Briefly, 1 pmol of each siRNA was spotted to a well of a 384-well plate (Corning, Corning, NY) and 20 microL of serum-free DMEM containing […] of Lipofectamine RNAiMax (Life Technologies, Carlsbad, CA) was then added to each well. Transfected cells were maintained at 37 degrees C in 5% CO2 for 72 hours, 20 microL of ONE-Glo Reagent (Promega) was added to wells for luciferase quantification. Raw luminescence reads were normalized to Ambion(R) Silencer(R) Negative Control #2 siRNA, then log10 transformed. A robust statistical measure of median absolute deviation (MAD) to standardize siRNA activities from each screen. Common Seed Analysis was used to help prioritize clean hits as opposed to those appearing to arise from seed based off-target effects. Candidate modulators were defined as the genes having a MAD score greater than 1.0 or less than -1.0.

Sequence	median seed-adjusted z-score
GGACGUGACCAUCAUGUACTT against IRF7	-0.304
GCAAAACAGCGGCAGAACATT against ATP8B2	-0.268
CAGAUAUUAUGAAGAAUUUTT against GALNS	0.0287
GGCUUGAGUUCAUUCAGAATT against PKN3	0.476
GCGUUGACAGUGAUGCGUATT against SLC4A3	-0.7
CAGUGGAUAUCAAGCUUAATT against OPA1	-0.182
GCAUCAGGGUCAUGGUUCATT against SCNN1D	-1.8 (active)
CGUGGGAUAUGUUGACGGATT against BTNL3	0
CCAACUGUGUGGCAGAACGTT against FKBP9L	0.666
CACUAGCAGUUGCAAGUAATT against RAB3GAP2	0.0583
GAGCUGAUCUGUUACAAGUTT against DAK	-0.372
GAUACACUUUGUCACCAAATT against FLT3LG	-0.166
GGAUUAUUUCUGGUUCCUATT against ATP8A2	0
GCAGCUCAACGGCAAAGAATT against RBM14	-0.0317
CAUGUACUAUUUUCAGUAUTT against SETD8	-1.52 (active)
GCAUCGAAUUUGCAGAACATT against PNN	1.29 (active)
GGCUGUUUGUGAUGGAUAATT against GALNT2	0.0798
ACACCUGCCUGGUAGAGAATT against FGFR4	0.0825
GUCUGGAGAUCAUAUUUUUTT against PIM3	-1.01 (active)
GCAGAUCCCUUGUUUUCCUTT against APLN	0.0181
CCUCGUCGAUCGUGCAUCUTT against ADRA2C	0
CGAUGCCUGUUAUAAAUUATT against RCAN3	0.544

Sequence	median seed-adjusted z-score
GCAGCAAAGGAAACCUAAATT against KLRC3	0.833
GCAGCUGCCGGAAAUGUUATT against KRT81	-0.0955
CACAAGAUAUCAGGAGAAATT against FCRL2	-0.294
CAGUCCUACAGGUUCAUCATT against PIP5K1C	-0.13
CAUUUGGUCUAGACAGUUUTT against TDP1	-0.352
GGCUGUUCGAGUCCUGAAATT against FMO1	0.323
GCAUUGAUCCUCAGAGUAATT against PTPRU	0
AGCGCGUCAUGAUGACCUATT against PER1	0.176
CAAUAGUCCUGAGACCGAATT against MYST3	-0.49
CGAAUGACAAGUGAUCUAATT against MDH1B	-1.13 (active)
GGAUCGCCCUGUAUGCUGUTT against LRTM2	0.465
CCCUCAGACUGUACGCAGATT against PGM5	-0.0543
GCGGCUAACAGGAUAUGUATT against ACTN2	0.165
GCUGGACCGUAAAAUUGAATT against PSMC4	-0.361
AACCUAUAAUGAGGAUGUATT against ZNRF2	0
GCUGCUACUUUGAAGUCCATT against FGG	-0.043
CGGAGUCUGCGCUUCGUUATT against ACP2	-0.00569
CCUGCAGAAUAACCUGAUATT against OPTC	0.0953
GCUUGGAGGAUUUCAUGGATT against POFUT1	0
GGAUGUGGUUUAUUAUACATT against SLC16A9	0.125
GGAAAUCCUUCAUAUACAATT against ZNF549	0.0114
CACUAACUGAUUUACAAGATT against UBE2J1	-1.2 (active)

Sequence	median seed-adjusted z-score
UCAUCACAGCGGUACUGUATT against ITGAX	-0.0677
CAGUCCCUCUAUCACAUAUTT against ERH	-1.25 (active)
AAGAGUCAGUUUUCAGAUATT against CHID1	0.199
GUUCAUCUCUUGUAAGGAUTT against CABP5	0.372
CAUGGGACCUGAUUCAAGATT against FCER2	-1.75 (active)
CAGACUCUCCGAUCUCUGATT against NRIP3	-0.699
AGAGAUCACCGAUUACAGATT against ISG20	0.0209
GGAGUACCAUAGAUACAGATT against PPIG	-0.0192
GGAUUAUCUCCUCAUUACATT against MCF2L2	-0.465
GGAAAUCUGAAGACGAUAATT against CCAR1	-1.18 (active)
AGACUUUAAGGAGAAAACATT against YAF2	0
GCCCAGAGACUAUUCAGUATT against SF3A3	-2.1 (active)
GUCCUGUCUUGAUUAAAUUTT against CHST7	0
CAACUGUUAUCAGAACGAUTT against ARFIP2	0.748
CCACGUUUUGAUCAACAAUTT against RDH11	-0.241
GUUUCGGACCUAUCUCUGATT against RBM3	0.0539
AGAACUUGAUGCUCCGAGATT against ITGA7	0.13
GCAGUGACCUUCAAAGUGATT against PTPRN2	-0.104
CGGUUGAAGUGUAGGGAGATT against TCEA1	0
CAAUCAGCAGAGUUACAUUTT against CPEB3	0.086
GAAGUUCUCUUUACAACCATT against RFX2	0.271
GGACACCUGUGAACCGCAUTT against ARID3A	-1.11 (active)

Sequence	median seed-adjusted z-score
GAGAAACUAGAAUACAGAATT against ADPRH	-0.406
CGCAAUAACUGUUUGGUAUTT against EGLN1	2.05 (active)
GAAGAAACCUUGACAAAAATT against KHDRBS3	0.0681
GGGCUGGAAUUACUAUGGATT against CCNH	-0.659
GAAAUGUGGUACUAAAGCATT against RALBP1	-0.0514
GCAUUAGAAACUUACAAGATT against TROVE2	0.399
CGCCUCAACCUGAUCAUCATT against ENPP7	-0.478
CCUCGGAAGAGAUCACUAUTT against POU2F1	0.317
AGCUCAAGAAGUACACCAATT against CHST12	0
CCUCGAGGAGAUUAACAAATT against NPEPL1	1.12 (active)
GCUCCACAGCAUAUGCUCATT against NFIL3	0.4
GCACGUUUGAGUACGAAUATT against SFPQ	-1.15 (active)
CAAUGUCCAGGGUAUCAUUTT against HAO2	0.039
GAACGUAGAAUGAAAGUAATT against PSMC1	-2.23 (active)
GAGUCUGAAGGAUACUAUUTT against PGAM1	-0.234
GCUACAACUGGAUAAGGAATT against FTSJ1	0.0774
CAGUGUGGCUGACAACUUATT against SERTAD1	0.376
GCAUCGCCCUGAUGAGUAATT against ADCY7	-0.0202
CCUGAAACCUCAGAACUUATT against PFTK2	-1.16 (active)
AACUCGCAGUGGUUCAAUUTT against TXNDC8	-0.281
GGAGCGAAAUGUUCAGGUUTT against PSPH	-0.518
GGGAUAAGCAGAUAGAAGATT against MYST2	-1.46 (active)

Sequence	median seed-adjusted z-score
CAACAUUGGAAAAUACAGATT against LAP3	0.0175
CACCGACAAUAUAAAGGAATT against SLC25A32	-0.299
CCCUCUCAGUACUACGCUATT against ZMYND10	0.255
UCACUGUGGUGUAUUUUAATT against PDP2	-0.0726
CAGUGUUAGUCAUAUCGUATT against DHX36	0.165
CAUGAUCUCCGGCUACCUATT against SLCO2B1	0.289
AGGUUUAUGUGACCAAGCATT against KCTD8	0.0212
CAGGCAAACCGCUACAUCATT against EN1	0.761
GGCUACAACGUGACCAAGATT against FZD4	0.0695
GCAAUUACAUGAGCGAGCATT against PLK1	-2.57 (active)
CCAGCAUCCCUAGCUCAGATT against SYVN1	-1.41 (active)
ACAGGCCUGUGAAACCCUATT against PEX5	-0.0414
GAAUUGGACUGGAUGCUAATT against DGKK	0
GGAGGCAUUUGAAGUUCCATT against FARP1	-0.487
GAACUAAUCAGGAAGCUUATT against DHX40	-0.75
GCAAGAUGAUUUUAUCUCUTT against CDA	0.471
GCUUGUUCCUUCAAUUAAATT against ZNF41	0.342
CCACCAAUCACGAACCUAATT against IL3RA	-0.951
GGAACAUCGAAAUCGUGUATT against DDX6	1.12 (active)
CAGUGAAUCUUGGUUGUAATT against TBP	-1.25 (active)
